Bioassay records: PubChem, National Center for Advancing Translational Sciences (NCATS)
In the library only some 11% were active in any assay of this set; here they are far more common.
VACV mCherry inh: inhibitors of vaccinia virus infection (mCherry reporter signal); actives 0.63% (n = 310,000); Vaccinia virus mCherry reporter infection, fluorescence; Potency, µM (titrated, usually from 36.5 µM), for inactives: at the highest dose activity change, negative = inhibition, usual class: inhibitors; AID 720579; calls by dose curve; tested in A549 cells; further: on the % scale 0 is the no-effect control and ±100 the full control effect; nearly all actives have a fitted effect of over 35% in size
NS1 inh: blocks influenza NS1 protein function; AID 2326; actives 0.4% (n = 270,000); Potency, µM (titrated, usually from 46.1 µM), inactives show at the top dose activity, positive = more growth; calls by dose curve; further: actives are rising curves; nearly all actives have a fitted effect of over 50% in size
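S. cerevisiae expressing influenza A NS1, grown in glucose, washed, then diluted 1:100 into pH 6.0 -URA galactose medium with 23 nl compound. Growth recovery read as OD600; NS1-free strain serves as control.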
Pf growth 96h: P. falciparum growth inhibition at 96 hour, primary screen for plastid delayed-death inhibitors; actives 6.9% (n = 320,000); AID 504834; P. falciparum luciferase reporter growth, 96 h; Potency, µM (titrated, usually from 28.7 µM), without a hit: at the top dose activity change, negative = inhibition, actives largely listed as inhibitors; further: on the % scale 0 is the no-effect control and ±100 the full control effect
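Luminescence readout: decreased luciferase signal marks inhibited growth of reporter-expressing P. falciparum in infected red cells (2% hematocrit, 0.05% parasitemia final), exposed to compound two generations (96 h, 37 C, 5% CO2).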
VACV Venus inh: vaccinia inhibition (Venus reporter) | Vaccinia virus Venus reporter expression, fluorescence | Potency, µM (series often up to 36.5 µM), for the others: at the highest dose activity change, negative = inhibition, most hits filed as inhibitors | actives 0.46% (n = 330,000) | AID 720580; calls by dose curve; tested in A549 cells; further: on the % scale 0 is the no-effect control and ±100 the full control effect; nearly all actives have a fitted effect of over 30% in size
Pf growth 48h: P. falciparum growth inhibition at 48 hours (one generation); actives 5.9% (n = 310,000); P. falciparum luciferase growth in erythrocytes, 48 h; Potency, µM (doses to about 28.7 µM), for inactives: top-dose activity change, negative = inhibition, most hits filed as inhibitors; further: on the % scale 0 is the no-effect control and ±100 the full control effect
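Read-out is firefly luciferase luminescence from an integrated reporter in P. falciparum, so falling signal marks reduced parasite growth. Infected erythrocytes were at 2% hematocrit and 0.1% parasitemia (final) in Albumax-supplemented RPMI 1640.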
HCV inhibitor: blocks hepatitis C virus; Potency, µM (top dose mostly 41.8 µM), inactives show top-dose activity change, negative = inhibition, actives largely listed as inhibitors; AID 651820; actives 3.4% (n = 340,000); Huh7.5.1 HCVcc-Cre infection, luciferase reporter, 44 h; further: on the % scale 0 is the no-effect control and ±100 the full control effect
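Cells (1,000/well) were plated 4 h before compound, then infected with HCVcc-Cre virus (~0.5 moi). After 44 h further culture, infection was read as luciferase luminescence following a 15 min substrate incubation at room temperature.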
* hit, by the source's call; i = inactive; ? = inconclusive; · = no result shown; [ ] = another dose, or the depositor's remark. Unless noted, the call rests on the fitted dose curve; in most records, active means well fitted inhibition curve with a large enough effect; inconclusive means small, poorly fitted or top-dose-only effect, or another doubt; inactive means no such curve, though single readings can be large or run the other way. Potency means the concentration at half of the fitted maximal effect.

SMILES	VACV mCherry inh	NS1 inh	Pf growth 96h	VACV Venus inh	Pf growth 48h	HCV inhibitor
CCCOc1ccc(C(CC(=O)O)NC(=O)Cc2ccccc2)cc1 (stereo not given)	-4%	3%	13%	-18%	4%	6%
O=C1NC(=S)N/C1=C/c1ccc(-c2c(Br)cc([N+](=O)[O-])cc2Br)o1	·	22%	?	·	?	8.9µM*
O=C1CC(C(=O)Nc2ccccc2)C2(CCCC2)O1 (stereo not given)	·	-6%	11%	·	6%	7%
COc1ccc(C(=O)NC(=S)NC(C)C)cc1Br	i	-7%	?	-5%	-3%	?
Cc1cc2cc(C)c(NCCNC(=O)c3cccc(F)c3)nc2cc1C	-8%	3%	0%	-22%	?	-8%
c1ccc(-c2csc(Nc3cccnc3)n2)nc1	·	-37%	24%	·	96%	10µM*
Cc1ccc(C(=O)Nc2ccc3nc(N4CCCCC4)cc(C)c3c2)cc1F	-21%	·	·	-11%	·	·
COc1ccc(N=C(N)SCc2ccccn2)cc1	11µM*	15%	?	11µM*	-15%	?
Cc1ccc(S(=O)(=O)N2CCCC2C(=O)Nc2cc(C)on2)cc1 (stereo not given)	i	-3%	26%	-1%	4.7µM*	5%
COc1cc(C(C)=O)ccc1OCC(=O)c1cc(C)n(C2CC2)c1C	·	-64%	12µM*	·	?	-14%
COc1ccc(-c2cc(-c3cccs3)nc(OC)c2C#N)cc1OC	-17%	17%	-19%	-9%	?	?
O=C(CSc1nc2ccccc2c(=O)n1CCCN1CCOCC1)c1c[nH]c2ccccc12	-17%	-2%	?	-16%	?	14µM*
Cc1cccc(NC(=S)N2CCC(c3nc4ccccc4o3)CC2)c1C	-20%	-12%	0%	-20%	13%	?
COC(=O)c1ccc(NC(=S)NC2CCCCC2)cc1	·	1%	19%	·	-13%	-21%
Cc1cc(CNC(=O)Cn2cc([N+](=O)[O-])cn2)c2ccccc2n1	-5%	·	?	1%	0%	23%
COc1ccc(S(=O)(=O)NCC2CCCN(C(=O)C3CCCC3)C2)cc1 (stereo not given)	·	-7%	389%	·	-15%	-14%
Clc1cccc(N2CCN(c3nc4ccccc4n4nnnc34)CC2)c1	-6%	·	·	2%	·	·
C=CCN1C(=O)/C(=C/c2cc(C)n(-c3ccccn3)c2C)C(=O)NC1=S	-8%	19%	29%	4%	-3%	4%
COC1CC2CCC(C)[C@](O)(O2)C(=O)C(=O)N2CCCCC2C(=O)OC(C(C)CC2CCC(O)C(OC)C2)CC(=O)C(C)/C=C(/C)C(O)C(OC)C(=O)C(C)CC(C)C=CC=C/C=C\1C (stereo not given in full)	·	·	1.9µM*	·	3.8µM*	·
Cc1ccc(C(C[N+](=O)[O-])n2nc(C)cc2C)cc1 (stereo not given)	-12%	-71%	·	-9%	?	9%
COc1ccc(C(C)n2c(C)c3c(C)nnc(C)c3c2C)cc1 (stereo not given)	?	3%	?	?	?	?
Cc1cc(C)n(-c2nc3ccccc3nc2N2CCN(S(=O)(=O)c3cccc(C#N)c3)CC2)n1	-2%	14%	21%	-5%	4.1µM*	?
Oc1ccccc1C1=NN(c2ccccc2)C(c2ccc(F)cc2)C1 (stereo not given)	-26%	7%	10µM*	-4%	?	-18%
CCN(CC)c1ccc(NC(=O)C2CCCN(S(=O)(=O)c3cccnc3)C2)c(C)c1 (stereo not given)	-8%	-24%	9.3µM*	-13%	·	?
Cc1ccc(S(=O)(=O)N[C@H](C(=O)OCC(=O)N2N=C(c3ccc(Cl)cc3)CC2c2ccco2)C(C)C)cc1 (stereo not given in full)	?	30%	?	?	10µM*	13µM*
SMILES	VACV mCherry inh	NS1 inh	Pf growth 96h	VACV Venus inh	Pf growth 48h	HCV inhibitor
Cc1c(NC(=O)c2ccc(-c3ccc([N+](=O)[O-])cc3Cl)o2)c(=O)n(-c2ccccc2)n1C	-16%	2%	9.3µM*	-17%	20%	-17%
O=C(c1ccc(COc2ccccc2Cl)o1)N1CCCC1	-3%	-135%	?	-15%	-4%	-26%
COc1cc(/C=N/NC(=O)Cc2csc(N3CCOCC3)n2)cc(OC)c1O	·	·	2%	·	49%	7%
O=C(O)/C=C/c1cn(Cc2ccccc2)nc1-c1ccccc1	-6%	8%	-1%	-11%	7%	3%
CC(=O)Nc1ccc(CN2CCC(CO)(CCOc3ccccc3)CC2)cc1	i	-1%	?	-16%	24%	12%
CCOC(=O)c1cc(-c2ccccc2)sc1NC(=O)CC	-14%	-11%	2.3µM*	-11%	5.2µM*	?
Cc1ccc(C(=O)NCC(=O)NCC(=O)OCC(=O)c2ccc([N+](=O)[O-])cc2)cc1	·	-6%	1%	·	24%	8%
COc1cc2c(cc1NC(=O)COC(=O)c1ccc(C(C)(C)C)cc1)oc1ccccc12	i	4%	0%	-5%	8%	9%
CC(=O)N1CCOc2cc(S(=O)(=O)Nc3cc(C(F)(F)F)ccc3Cl)c(C)cc21	-19%	·	·	-12%	·	·
C=CCN1C(=O)c2ccc(C(=O)N(C)CC(=O)Nc3ccc(Br)cc3C)cc2C1=O	i	·	10%	-10%	0%	3%
Cc1nnc(SCC(=O)NCc2cccs2)n1-c1ccccc1	-17%	6%	·	-15%	-3%	18%
CCCCCCCNC(=O)C1(CC2CC(c3ccc(Cl)cc3)=NO2)CCN(C(=O)OC(C)(C)C)CC1 (stereo not given)	-5%	?	5.2µM*	-22%	?	11%
COc1cccc(-c2nc(Cl)nc3cc(Cl)ccc23)c1	-4%	·	·	-2%	·	·
Cc1c(C)n(Cc2ccccc2)c2ncnc(N)c12	·	-25%	?	·	-4%	10µM*
COC(=O)c1ccccc1NC(=O)N1CCN(c2ccccc2F)CC1	1%	0%	?	-5%	44%	7%
Cc1c(Cl)cccc1NC(=O)C1Cc2ccccc2CN1C(=O)c1ccccc1 (stereo not given)	-10%	6%	9.3µM*	-3%	-12%	-8%
CC(=O)Nc1ccc(-c2nnn(CC(=O)c3ccc(F)cc3)n2)cc1Cl	·	-2%	13µM*	·	?	-1%
Cc1ccc(C(=O)N2CCC3(CC2)NCCc2[nH]cnc23)cc1C	·	-7%	23%	·	18%	2%
O=C(Nc1cccc(S(=O)(=O)N2CCCCCC2)c1)c1cncc(Br)c1	?	·	·	-20%	·	11µM*
